# ± gives the standard deviation.
# System: OVCAR-3-derived ovarian cancer stem-like cells (spheroids)
# Assay: cell growth relative to untreated control; higher = more growth (less inhibition)
# Conditions: 2.29 µM; 96 h
# Summary of the method: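 Viability of stem-like cells from OVCAR-3 spheroids was assessed with TOX8 resazurin fluorescence at ex 560/em 590 nm. The cells had been trypsin-dissociated, seeded at 50,000 cells/mL in stem cell medium in ultra-low attachment 96-well plates and preincubated 24 h, then treated with compounds at 2.29 uM for 96 h at 37°C, 5% CO2, in 4 replicate wells, with fluorescence read after 4 h. Results were converted to percent growth against untreated wells after blank subtraction and Grubbs outlier removal.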
row,Compound,cell growth
1,COc1cc(/C=C2\S/C(=N/Nc3nc(-c4ccc(Br)cc4)cs3)NC2=O)cc(OC)c1OC,91.9 ± 19%
2,Cc1[nH]c(=O)nc(N/N=C/c2ccc(Cl)cc2)c1C(=O)Nc1ccc(Cl)cc1,63.1 ± 11%
3,O=C1c2cccc(NCCCNCCO)c2C(=O)c2cccc(NCCCNCCO)c21,57.9 ± 16%
4,O=S(=O)(O)c1cc(N=Nc2cc(S(=O)(=O)O)c3ccccc3c2O)ccc1/C=C/c1ccc(N=Nc2cc(S(=O)(=O)O)c3ccccc3c2O)cc1S(=O)(=O)O,110 ± 24%
5,C/C(NNC(=O)c1ccccc1O)=C1\C=Nc2ccccc2S1,16 ± 5.3%
6,Cn1c(=O)c2nc3sc4c(n3c2n(C)c1=O)C(=O)c1ccccc1C4=O,115 ± 20%
7,S=c1nc[nH]c2nc[nH]c12,95.2 ± 8.4%
8,N#Cc1ccccc1NC(=O)C(=O)C(C(=O)c1ccccc1F)C1OC(=O)c2ccccc21 (centres undefined),98.8 ± 24%
9,Cc1ccc(Nc2nc(C)c(C(/C=C/c3ccc(/C=C/C(=N\NC(=O)C[n+]4ccccc4)c4sc(Nc5ccc(C)cc5[N+](=O)[O-])nc4C)cc3)=N/NC(=O)C[n+]3ccccc3)s2)c([N+](=O)[O-])c1,110 ± 11%
10,NCCSSCc1ccccc1CSSCCN,109 ± 25%
11,CCN(CC)c1ccc2cc3ccc(=[N+](CC)CC)cc-3oc2c1,45.5 ± 10%
12,Cc1cc(C)c(NC(=O)/C=C/c2ccccc2)c(C)c1,89.7 ± 13%
13,COC(C(=O)C(O)C(C)O)C1Cc2cc3cc(OC4CC(OC5CC(O)C(O)C(C)O5)C(O)C(C)O4)c(C)c(O)c3c(O)c2C(=O)C1OC1CC(OC2CC(OC3CC(O)C(OC)C(C)O3)C(O)C(C)O2)C(O)C(C)O1 (centres undefined),54.3 ± 53%
14,COc1cc(/C=C/C(=O)CC(=O)/C=C/c2ccc(O)c(OC)c2)ccc1O,89 ± 24%
15,Cn1ncc2cc3c(Nc4ccc(Cl)cc4)cccc3nc21,8 ± 4.9%
16,CN(C)C[C@H]1CC[C@@H](CN(C)C)C1=O,93.8 ± 21%
17,OC[C@H]1O[C@@H](n2cnc3cncnc32)[C@H](O)[C@@H]1O,10.4 ± 3.1%
18,C=CCOC1OC(CO[Si](C)(C)C(C)(C)C)C(OCc2ccccc2)C(OCc2ccccc2)C1OCc1ccccc1 (centres undefined),116 ± 18%
19,CC1CCCC(C(=O)/C(=C/c2cccc(Cl)c2)C(=O)C(=O)O)C1 (centres undefined),93.9 ± 27%
20,O=C1OC(c2ccco2)=N/C1=C\c1ccc(Cl)c(Cl)c1,17.7 ± 5%

row,Compound,cell growth
1,CN(CO)c1nc(N(C)CO)nc(N(C)CO)n1,83.5 ± 18%
2,O=c1cccccc1O,92.1 ± 38%
3,NC(=Nc1nc(-c2ccccn2)cc2ccccc12)c1ccccn1,9.1 ± 2.3%
4,COc1ccccc1Cc1nc(-c2ccccc2)nn(C2OC(COC(C)=O)C(OC(C)=O)C(OC(C)=O)C2OC(C)=O)c1=S (centres undefined),97.5 ± 16%
5,O=C1c2ccccc2C(=O)c2sc(Nc3ccc(Cl)cc3)nc21,14.5 ± 3.2%
6,COC(=O)C1c2cc3c(c(O)c2C(OC2OC(C)C(OC)C(C)(OC)C2OC)CC1(C)O)C(=O)c1c(O)cc2c(c1C3=O)OC1OC2(C)C(O)C(N(C)C)C1O (centres undefined),51.8 ± 47%
7,O=C1c2ccccc2C(=O)c2sc(Nc3ccc(Cl)c(Cl)c3)nc21,9.6 ± 7%
8,Cc1ccc(CC2(OCCN(C)C)CCC(C(C)(C)C)CC2)cc1 (centres undefined),82.2 ± 24%
9,CO[C@H](C(=O)[C@@H](O)[C@@H](C)O)[C@@H]1Cc2cc3cc(O[C@H]4C[C@@H](O[C@H]5C[C@@H](O)[C@H](O)[C@@H](C)O5)[C@H](O)[C@@H](C)O4)c(C)c(O)c3c(O)c2C(=O)[C@H]1O[C@H]1C[C@@H](O[C@H]2C[C@@H](O[C@H]3C[C@](C)(O)[C@H](O)[C@@H](C)O3)[C@@H](O)[C@@H](C)O2)[C@H](O)[C@@H](C)O1,10.8 ± 3.6%
10,C=C1C(=O)OCC2C(C(=O)O)=CC3C(C)C(C)=CC123 (centres undefined),76.4 ± 10%
11,CCCCS(=N)(=O)CCC(N)C(=O)O (centres undefined),86.6 ± 8.1%
12,CN1C(Cl)=NS(=O)(=O)c2ccccc21,99.9 ± 12%
13,C=C1C(=O)C23CC[C@@H]4C(C)(C(=O)OC)CCCC4(C)[C@@H]2CCC1(O)C3 (some centres undefined),13 ± 5.5%
14,O=C1C=C(NCCc2ccccc2)c2ccccc2C1=O,57.3 ± 10%
15,CC1=CC(=O)c2cccc(NC3=NCCO3)c21,92.8 ± 25%
16,COc1ccc2nc3cc([N+](=O)[O-])ccc3c(NNc3ccccc3)c2c1,76.2 ± 22%
17,OC(CN1CCCCC1)c1ccc(/C=C/c2ccc(Cl)cc2)cc1 (centres undefined),112 ± 16%
18,Cc1c2cnccc2c(C)c2c1c1ccccc1n2CCOC(=O)c1ccccc1,127 ± 35%
19,CN(C)c1ccc(/C=C/C(=O)c2ccccc2)cc1Br,114 ± 9.2%

# Reference: the supplement of paper PMC3484114
